# Data published in the supplement of paper PMC8728848.
# This excerpt belongs to a sample that is enriched for the strongest signals.
# B1: PX9937A-bvu-521-23-521 (Bacteroides vulgatus) (protein)
# chain: LDLAPEDYYGAGNFWKEASQPKAFMLGLHAQLRSYYDMFYTLGELRGGTQRVGTSSLNTSLNYADIRSQNISEDIPGISNWNGLYSPIMQVNHFIQEVENGCTFLDDATRSRYLGQAYGMRALYYFMLYRTFGGVPLITKVDILDGKPSADKFYVERATPEATMEFIKADINKSENYFGNNTSFDAYDWSRYATLMLKAEIYMWAAKVSITGFTATGATDLQTAKTALSGIIGHFELMDNFASIFSCDNKKNTEIIFAMPFIEGEASNDGGRFLYQDAVFLGQAYGRNGKVIEKDTLNLKGTGGVFRDEYTEDFWKTFKEGDSRRDATFMEYYMKNDNGTLSEFGCVMKKRIGTINSNDNRIYISDIPVYRYADALLMMAEIENGLNNPCASYINEVRKRAYGDTFEENKYTEGSYAENELAILQERDKEFVSEGKRWFDVLRMHDASGRSLVFSANANYPGTNPILGTEEAYKMLWPVNIGTLNVNPLLTQTPGYGKK
# What was measured:
# Experiment in all cases: glycan array binding signal (z-score within array); higher = stronger binding
# Settings in all cases: glycan notation: IUPAC condensed, linker removed
# [1] = target: GalNAc(b1-4)GlcNAc
# Method in brief: (§1)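 The Consortium for Functional Glycomics database supplied 3228 glycan arrays, of which those lacking an available protein sequence were dropped. The binding signal, a within-array Z-score, was averaged across arrays of the same protein sequence and across linkers. Negative scores can be read as non-binding.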
# [2] = target: GlcNAc(b1-2)Man(a1-3)[GlcNAc(b1-4)][GlcNAc(b1-2)Man(a1-6)]Man(b1-4)GlcNAc(b1-4)[Fuc(a1-6)]GlcNAc
# Method in brief: as §1
# [3] = target: GlcNAc(b1-3)Fuc
# Method in brief: as §1
# [4] = target: GlcNAc(b1-3)Gal(b1-4)GlcNAc(b1-2)Man(a1-3)[GlcNAc(b1-3)Gal(b1-4)GlcNAc(b1-2)Man(a1-6)]Man(b1-4)GlcNAc(b1-4)GlcNAc
# Method in brief: as §1
# [5] = target: GlcNAc(b1-3)Gal(b1-4)GlcNAc(b1-3)Gal(b1-4)GlcNAc(b1-3)Gal(b1-4)GlcNAc(b1-2)[GlcNAc(b1-3)Gal(b1-4)GlcNAc(b1-3)Gal(b1-4)GlcNAc(b1-3)Gal(b1-4)GlcNAc(b1-6)]Man(a1-6)[GlcNAc(b1-3)Gal(b1-4)GlcNAc(b1-3)Gal(b1-4)GlcNAc(b1-3)Gal(b1-4)GlcNAc(b1-2)Man(a1-3)]Man(b1-4)GlcNAc(b1-4)[Fuc(a1-6)]GlcNAc
# Method in brief: as §1
# [6] = target: GlcNAc(b1-3)Gal(b1-4)GlcNAc(b1-3)Gal(b1-4)GlcNAc(b1-3)Gal(b1-4)GlcNAc(b1-3)Gal(b1-4)GlcNAc(b1-2)Man(a1-3)[GlcNAc(b1-3)Gal(b1-4)GlcNAc(b1-3)Gal(b1-4)GlcNAc(b1-3)Gal(b1-4)GlcNAc(b1-3)Gal(b1-4)GlcNAc(b1-2)Man(a1-6)]Man(b1-4)GlcNAc(b1-4)[Fuc(a1-6)]GlcNAc
# Method in brief: as §1
# [7] = target: GlcNAc(b1-3)Gal(b1-4)GlcNAc(b1-6)[GlcNAc(b1-3)]Gal(b1-4)GlcNAc
# Method in brief: as §1
# [8] = target: Kdn(a2-3)Gal(b1-3)GalNAc
# Method in brief: as §1
# [9] = target: Kdn(a2-3)Gal(b1-4)Glc
# Method in brief: as §1
# [10] = target: Man(a1-2)Man(a1-3)[Man(a1-2)Man(a1-6)]Man(a1-6)[Man(a1-2)Man(a1-2)Man(a1-3)]Man(b1-4)GlcNAc(b1-4)GlcNAc
# Method in brief: as §1
# [11] = target: Man(a1-6)Man
# Method in brief: as §1
# [12] = target: Neu5Ac(a2-3)Gal(b1-3)GalNAc(b1-4)[Neu5Ac(a2-8)Neu5Ac(a2-3)]Gal(b1-4)Glc
# Method in brief: as §1
# [13] = target: Neu5Ac(a2-3)Gal(b1-4)Glc
# Method in brief: as §1
# [14] = target: Neu5Ac(a2-3)Gal(b1-4)GlcNAc(b1-2)Man(a1-3)[GlcNAc(b1-4)][Neu5Ac(a2-3)Gal(b1-4)GlcNAc(b1-2)Man(a1-6)]Man(b1-4)GlcNAc(b1-4)GlcNAc
# Method in brief: as §1
# [15] = target: Neu5Ac(a2-3)Gal(b1-4)GlcNAc(b1-2)[Neu5Ac(a2-3)Gal(b1-4)GlcNAc(b1-6)]Man(a1-6)[Neu5Ac(a2-3)Gal(b1-4)GlcNAc(b1-2)Man(a1-3)][GlcNAc(b1-4)]Man(b1-4)GlcNAc(b1-4)GlcNAc
# Method in brief: as §1
# [16] = target: Neu5Ac(a2-3)Gal(b1-4)[Fuc(a1-3)]GlcNAc(b1-6)[Gal(b1-3)]GalNAc
# Method in brief: as §1
# [17] = target: Neu5Ac(a2-6)Gal(b1-4)GlcNAc(b1-2)Man(a1-6)Man(b1-4)GlcNAc(b1-4)GlcNAc
# Method in brief: as §1
# [18] = target: Neu5Ac(a2-6)Gal(b1-4)GlcNAc(b1-2)Man(a1-6)[GlcNAc(b1-2)Man(a1-3)]Man(b1-4)GlcNAc(b1-4)GlcNAc
# Method in brief: as §1
# [19] = target: Neu5Ac(a2-6)Gal(b1-4)GlcNAc(b1-3)Gal(b1-4)GlcNAc(b1-3)Gal(b1-4)GlcNAc(b1-2)Man(a1-3)[Neu5Ac(a2-6)Gal(b1-4)GlcNAc(b1-3)Gal(b1-4)GlcNAc(b1-3)Gal(b1-4)GlcNAc(b1-2)Man(a1-6)]GalNAc
# Method in brief: as §1
# [20] = target: Neu5Ac(a2-6)Gal(b1-4)GlcNAc(b1-3)GalNAc
# Method in brief: as §1
# [21] = target: Neu5Ac(a2-6)GalNAc(b1-4)GlcNAc6S
# Method in brief: as §1
# [22] = target: Neu5Ac(a2-8)Neu5Gc(a2-3)Gal(b1-4)GlcNAc
# Method in brief: as §1
# [23] = target: Neu5Ac9Ac(a2-3)Gal(b1-4)GlcNAc
# Method in brief: as §1
# [24] = target: Neu5Ac9Ac(a2-6)Gal(b1-4)GlcNAc
# Method in brief: as §1
# [25] = target: Neu5Gc(a2-6)GalNAc
# Method in brief: as §1
# [26] = target: Neu5Gc(a2-8)Neu5Gc(a2-3)Gal(b1-4)GlcNAc(b1-3)Gal(b1-4)GlcNAc
# Method in brief: as §1
binder,measurement,setting,value
B1,glycan array binding signal (z-score),[1],2.94
same,glycan array binding signal (z-score),[2],-0.211
same,glycan array binding signal (z-score),[3],2.63
same,glycan array binding signal (z-score),[4],2.54
same,glycan array binding signal (z-score),[5],-0.128
same,glycan array binding signal (z-score),[6],-0.708
same,glycan array binding signal (z-score),[7],-0.214
same,glycan array binding signal (z-score),[8],2.84
same,glycan array binding signal (z-score),[9],-0.287
same,glycan array binding signal (z-score),[10],-0.427
same,glycan array binding signal (z-score),[11],4.8
same,glycan array binding signal (z-score),[12],0.038
same,glycan array binding signal (z-score),[13],0.96
same,glycan array binding signal (z-score),[14],-0.062
same,glycan array binding signal (z-score),[15],-0.581
same,glycan array binding signal (z-score),[16],-0.51
same,glycan array binding signal (z-score),[17],-0.252
same,glycan array binding signal (z-score),[18],-0.416
same,glycan array binding signal (z-score),[19],0.232
same,glycan array binding signal (z-score),[20],-0.431
same,glycan array binding signal (z-score),[21],0.342
same,glycan array binding signal (z-score),[22],10.6
same,glycan array binding signal (z-score),[23],0.442
same,glycan array binding signal (z-score),[24],0.304
same,glycan array binding signal (z-score),[25],-0.419
same,glycan array binding signal (z-score),[26],-0.58
